# Compounds with a hit are over-represented: about 2.9% of the library has one in this group of screens.
# B2AR arrestin – qHTS assay of beta-arrestin-biased ligands of beta2-adrenergic receptor | Beta-2 adrenergic receptor (Homo sapiens), P07550 | beta-arrestin recruitment to beta2AR, cell-based reporter | Potency, µM (highest dose often 46.1 µM), inactives show at the top dose activation, usual class: activators | 330,000 compounds, 0.02% hits;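 note: potency is the fitted concentration of half-maximal effect; 0% = DMSO controls and full agonism = EC100 isoproterenol or metaproterenol; nearly all actives have a fitted effect of over 65% in size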
# mIDH1 inhibitor – qHTS for Inhibitors of mutant isocitrate dehydrogenase 1 (IDH1): qHTS. Isocitrate dehydrogenase [NADP] cytoplasmic (Homo sapiens), O75874. IDH1-R132H enzyme, NADPH consumption, diaphorase/resazurin fluorescence. Potency, µM (top dose mostly 76.6 µM), for the others: at the highest dose activity change, negative = inhibition, most hits filed as inhibitors. 390,000 compounds, 0.093% hits. AID 602179, 2012; note: potency is the fitted concentration of half-maximal effect; % is set by controls: 0 for no effect and ±100 for the full control effect; nearly all actives have a fitted effect of over 65% in size
#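 IDH1-R132H (0.5 ug/mL dispensed) in pH 7.5 Tris buffer was preincubated 30 min with compound, then given a substrate mix of 0.016 mM NADPH and 2 mM alpha-KG for 80 min at room temperature; remaining NADPH was read by diaphorase/resazurin fluorescence.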
# a7 integrin act – qHTS for Activators of Integrin-Mediated Alleviation for Muscular Dystrophy | Potency, µM (series often up to 38.3 µM), for the others: top-dose activation, usual class: activators | 350,000 compounds, 0.064% hits | alpha7betagal myoblasts, beta-gal FDG fluorescence, 48 h;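 note: potency is the fitted concentration of half-maximal effect; 100% = response of the positive control SU9516; nearly all actives have a fitted effect of over 60% in size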
#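 alpha7betagal+/- myoblasts (passage 13, 250/well) treated 48 h at 37C with compounds at 1:260 dilution of DMSO stock. Lysed, then beta-galactosidase activity read as FDG fluorescence (ex 480/em 540) after 30 min, with pre-read for autofluorescence.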
# DRD3 antagonist – qHTS of D3 Dopamine Receptor Antagonist: qHTS. max response, negative = inhibition, %. D3R cells, DiscoveRx beta-arrestin luminescence, antagonist mode; hits give low values. 360,000 compounds, 2.5% hits. D(3) dopamine receptor (Homo sapiens), P35462; in the data active = max response below about -50%; inconclusive = no clear call, values can overlap the other calls; note: % is set by controls: 0 for no effect and ±100 for the full control effect
# Target sequence (P35462 whole entry, looked up): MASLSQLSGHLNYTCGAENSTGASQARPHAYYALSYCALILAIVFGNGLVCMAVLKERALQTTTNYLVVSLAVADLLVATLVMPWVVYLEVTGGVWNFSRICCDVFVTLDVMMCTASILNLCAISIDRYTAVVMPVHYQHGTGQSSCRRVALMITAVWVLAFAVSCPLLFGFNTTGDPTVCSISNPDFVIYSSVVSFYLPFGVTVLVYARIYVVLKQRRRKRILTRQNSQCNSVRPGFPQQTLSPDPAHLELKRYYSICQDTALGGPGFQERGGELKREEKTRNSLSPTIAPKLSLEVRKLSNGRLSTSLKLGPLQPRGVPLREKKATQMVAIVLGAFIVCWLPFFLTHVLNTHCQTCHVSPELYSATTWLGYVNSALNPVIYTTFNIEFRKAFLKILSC
#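 Cells expressing the human receptor were seeded at 1500 cells/well, incubated overnight at 37 degrees C in 5% CO2, then exposed to library compounds with dopamine controls for 90 minutes at 37 degrees C before luminescent detection.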
# DRD3 agonist – qHTS of D3 Dopamine Receptor Agonist: qHTS | D(3) dopamine receptor (Homo sapiens), P35462 | max activation, % | 410,000 compounds, 0.58% hits | D3R DiscoveRx beta-arrestin cells, luminescence, 90 min; in the data active = max activation above about 30%; note: 0% is about no effect
#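 Agonist-mode cell screen: cells plated at 1500/well and incubated overnight at 37 °C, then exposed to library compounds for 90 min at 37 °C. Detection reagent was added for 30–60 min at room temperature, and luminescence was read.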
# Active calls of the source: *; ? = inconclusive; . = no result given; ! = repeats disagree; [ ] = remark or other dose. Unless noted, calls come from the whole dose curve; as a rule, active = well fitted curve in the direction sought with a large enough effect; inconclusive = small, poorly fitted or top-dose-only effect, or another doubt; inactive = no such curve, though single readings can be large; an effect the other way counts as inactive or inconclusive.
SMILES,B2AR arrestin,mIDH1 inhibitor,a7 integrin act,DRD3 antagonist,DRD3 agonist
COc1ccccc1OCCCCN1CCCCC1,0.0%,-6.0%,7.5%,?,-3.7
O=C(CNC(=O)c1cccs1)NCCN1CCN(c2ccccc2F)CC1,-0.1%,-0.2%,-15.6%,-51.5*,-11.1
O=C(NCc1ccco1)c1ccc(CS(=O)c2ccccc2Cl)o1 (configuration not stated),.,-2.1%,-5.7%,5.0,1.5
O=C1C2=C(C(=O)c3ccccc31)C1O[C@](CCCCN3C(=O)c4ccccc4C3=O)(Cc3ccccc31)O2,0.0%[9.22 µM],.,.,.,.
CC(CN1CCCCC1)OC(=O)/C=C/c1ccccc1 (configuration not stated),-0.5%,-2.1%,-25.2%,-61.2*,-27.8
Cc1nc([N+](=O)[O-])c(Br)n1CC(=O)c1ccc(F)cc1,0.6%,0.0%,-22.9%,?,-1.0
COc1cccc(C(=O)Nc2ccc3nc(SCC(=O)N4CCc5ccccc54)sc3c2)c1,.,2.8%,.,.,-0.1
O=C(c1cccs1)N1CCN(c2ccc(Cl)cc2)CC1,-0.9%,1.1%,-19.4%,7.9,-0.8
COc1ccc(C(CNC(=O)c2ccc(S(=O)(=O)N3CC(C)CC(C)C3)cc2)N(C)C)cc1 (configuration not stated),-0.6%,6.2%,-60.8%,-62.8*,-41.6
COc1ccc(C)cc1NC(=O)CN1CCN(c2ccccc2F)CC1,-0.2%,6.4%,-15.6%,-69.5*,-9.2
COc1ccc2[nH]c3c(c2c1)CCN1C(=O)C(CC(=O)NCCC2=CCCCC2)C[C@H](C(=O)N2CCOCC2)[C@@]31CCC1CCCC1 (some centres not stated),-0.9%,7.1%,17.3%,-52.2*,29.6
CN(CCc1ccccc1)C1CCCN(S(=O)(=O)c2cccc(F)c2)C1 (configuration not stated),-1.0%,-4.5%,12.5%,-63.4*,-7.2
CC(CN(C)Cc1ccccc1)OC(=O)c1cccc(F)c1 (configuration not stated),-1.5%,2.6%,7.4%,-60.0*,-32.9
O=C(NCCS(=O)(=O)N1CCN(c2ccccc2F)CC1)c1cccs1,-0.5%,-5.2%,-7.0%,19.8,2.2
CCN1CCC[C@H]1CNC(=O)c1cc(S(N)(=O)=O)ccc1OC,-0.2%,.,.,.,.
C[C@H](NC(=O)c1nc[nH]c1C(=O)NC1CCN(C(=O)OC(C)(C)C)CC1)C(=O)OCc1ccccc1,4.1%,2.9%,-5.5%,73.9,33.6*
O=C(CCC(=O)Nc1cc(C(F)(F)F)ccc1Cl)N/N=C\c1cc([N+](=O)[O-])ccc1O,0.1%,10.2%,-38.3%,-70.2*,-23.2
COc1ccc(NC(=O)C2CCN(S(=O)(=O)c3ccc(C)cc3)CC2)cc1OC,-0.8%,6.3%,20.4%,-3.2,-3.0
c1coc(-c2ccc3ncnc(NCc4cccs4)c3c2)c1,-0.4%,.,.,.,.
C1CCN(CCC2CCCCN2)CC1 (configuration not stated),.,2.5%,1.1%,20.0,-6.1
CCn1c(=O)n(-c2ccc3c(c2)OCO3)c2nc(-c3ccc(C(C)C)cc3)nc(C(N)=O)c21,.,6.1%,.,.,3.1
Cc1nc2c(c(=O)c3ccccc3n2C)c(=O)n1C1CCCCCC1,-0.8%,4.4%,5.6%,1.4,3.7
COc1cccc2c1cc1c(=O)n(CC(=O)N3CCC(C)CC3)nc(C)n12,0.4%,-1.7%,-16.2%,0.6,38.0*!
CN1CCCN=C1/C=C/c1cccs1,0.6%,8.8%,-15.2%,-58.2*,0.0
C=C1CCN([C@@H](CC(C)C)C(=O)NCCC(C)C)S(=O)(=O)c2ccccc21,.,0.1%,-27.4%,-50.2*,-24.4
CCCOc1ccc(CC(=O)NCCc2ccccc2)cc1OC,0.3%,7.4%,12.3%,1.3,1.8
CCCNC(=O)C1(C)CCN(Cc2cccc(OC(=O)c3ccccc3)c2)C1 (configuration not stated),.,.,.,-78.9*,-15.9
COc1cc(/C=N/NC(=O)c2cc(-c3cccc(OC(C)C)c3)nc3ccccc23)ccc1O,.,5.9%,11.5%,61.8,72.9*
